This excerpt belongs to a sample that is enriched for hits.
Sm TGR block: blocks Schistosoma mansoni thioredoxin glutathione reductase; purified TGR, DTNB reduction, TNB absorbance 405 nm; Potency, µM (titrated, usually from 114 µM), for the others: at the highest dose activity change, negative = inhibition, hits mostly inhibitors; hit rate 3% among 360,000; AID 485364; also: potency is read from the fitted curve at half-maximal effect; % is scaled to controls: 0 for no effect and ±100 for the full control effect; nearly all actives have a fitted effect of over 60% in size
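TGR 20 nM + NADPH 100 uM (dispensed conc.), cpd preinc 15 min RT; start with NADPH (500 uM addition) then DTNB (15 mM addition). Kinetic TNB absorbance, 405 nm filter. Four-parameter Hill fit across titration.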
Shiga toxin inh: inhibitors of Shiga toxin in Vero cells. Vero cells, Shiga toxin protein synthesis inhibition reporter. inhibition, % at 38.7 µM. hit rate 9.2% among 290,000; in the data active = inhibition mostly above about 28%, no sharp cut-off; inactive = mostly below about 43%; also: 0% is about no effect
LmPK inhibitor: LmPK (Leishmania mexicana) enzyme inhibition. Q27686. purified LmPK, Kinase-Glo ATP luminescence, 1 h. Potency, µM (highest dose often 57.5 µM), for the others: at the top dose activity change, negative = inhibition, usual class: inhibitors. hit rate 0.37% among 290,000. AID 1721; also: potency is read from the fitted curve at half-maximal effect; % is scaled to controls: 0 for no effect and ±100 for the full control effect
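Purified LmPK (0.1 nM) converted ADP (0.1 mM) to ATP with PEP (0.5 mM) in imidazole buffer pH 7.2 with KCl and MgCl2, 1 h at room temperature. ATP was read by Kinase-Glo luminescence; data normalized to uninhibited and no-enzyme controls.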
TbPYK inhibitor: T. brucei pyruvate kinase inhibition; AID 624173; hit rate 0.12% among 410,000; Q57TT1; Potency, µM (titrated, usually from 76.8 µM), for the others: at the top dose activity, negative = inhibition, actives largely listed as inhibitors; TbPYK enzyme, Kinase-Glo Plus ATP luminescence, 45 min; also: potency is read from the fitted curve at half-maximal effect; % is scaled to controls: 0 for no effect and ±100 for the full control effect; nearly all actives have a fitted effect of over 50% in size
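Assay buffer: 50 mM TEA pH 7.2, 100 mM KCl, 10 mM MgCl2, 0.05% BSA, 0.01% Tween-20. Pyruvate kinase from T. brucei plus substrate met compound, then ADP (130 uM final). Luminescence was read post 45 min RT.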
Cycloheximide cs: affects cycloheximide protein synthesis inhibition readout, counter-screen. cell reporter, cycloheximide protein synthesis inhibition counterscreen. max response, %. hit rate 12% among 300,000. AID 2314; in the data active = max response mostly above about 13%, no sharp cut-off; inactive = mostly below about 14%; also: read at 38.3 µM for the half of the compounds with a filed dose; 0% is about no effect
FBPA Giardia inh: blocks Giardia fructose-bisphosphate aldolase activity | A8B2U2 | purified Giardia FBPA | Potency, µM (doses to about 59.6 µM), without a hit: at the top dose activity, negative = inhibition, hits mostly inhibitors | hit rate 0.71% among 290,000 | AID 2451; also: potency is read from the fitted curve at half-maximal effect; % is scaled to controls: 0 for no effect and ±100 for the full control effect; nearly all actives have a fitted effect of over 55% in size
Target sequence (A8B2U2 whole entry, looked up): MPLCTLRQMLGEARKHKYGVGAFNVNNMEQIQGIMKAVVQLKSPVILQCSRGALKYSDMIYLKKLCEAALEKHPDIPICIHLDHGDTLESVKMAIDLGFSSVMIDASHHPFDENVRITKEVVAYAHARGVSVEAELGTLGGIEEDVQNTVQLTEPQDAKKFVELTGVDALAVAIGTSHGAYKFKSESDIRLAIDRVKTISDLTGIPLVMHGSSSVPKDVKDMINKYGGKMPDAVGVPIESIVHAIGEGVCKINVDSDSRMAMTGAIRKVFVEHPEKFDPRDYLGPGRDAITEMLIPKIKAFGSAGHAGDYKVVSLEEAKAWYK
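40 nM FBPA preincubated 10 min at RT with compound (up to 57.5 uM final), then substrate plus GAPDH/TPI/NAD/arsenate coupling and diaphorase/resazurin added. Fluorescence read after 20 min at RT, 525/598 nm.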
* = called active by the depositor; ? = inconclusive; · = not tested or not shown. Unless noted, calls follow the shape of the dose curve; as a rule, active = well fitted curve in the direction sought with a large enough effect; inconclusive = small, poorly fitted or top-dose-only effect, or another doubt; inactive = no such curve, though single readings can be large; an effect the other way counts as inactive or inconclusive.

SMILES | Sm TGR block | Shiga toxin inh | LmPK inhibitor | TbPYK inhibitor | Cycloheximide cs | FBPA Giardia inh
COc1ccc(S(=O)(=O)c2c(SC)nn(Cc3ccccc3C)c2NC(C)=O)cc1 | 2% | · | · | 3% | · | ·
COc1ccccc1NC(=O)N1CCC(NC(=O)C(Cc2ccccc2F)NC(C)=O)CC1 (stereo not drawn) | 1% | -5 | 0% | 1% | -2 | ·
COc1ccc(C2CC(C)(c3ccc(OC)cc3)Nc3ccccc3N2)cc1 (stereo not drawn) | -4% | 108* | 2% | -5% | 53* | ?
O=C(Nc1ccc2c(c1)CCCN2C(=O)c1cccs1)c1cccc(F)c1 | -2% | 47* | 6% | -10% | 22* | 1%
COc1cc(NC2CCCCC2O)c2nc(-c3ccc(Cl)cc3)ccc2c1 (stereo not drawn) | 5% | 134* | 6% | -5% | 85* | ?
COC(=O)c1ccc(COc2ccc3c(C)c(C)c(=O)oc3c2C)o1 | 2% | 65* | 8% | 1% | 15* | 5%
COc1ccc(/C=C/C(=O)c2c(O)cc(C)oc2=O)c(OC)c1 | 0% | 8 | 14µM* | 2% | 24* | -5%
Cc1ccc(Cn2c(C)c3cnn(CC(=O)N4CCN(c5ccc(F)cc5)CC4)c(=O)c3c2C)cc1 | 17% | · | · | -2% | · | ·
Cc1nc2ccccc2c(=O)n1/N=C/c1ccc(C(C)C)cc1 | -13% | 38* | -7% | -1% | 22* | 0%
O=C(Nc1ccccc1-c1nnc(SCc2ccc(Cl)cc2Cl)o1)c1ccccc1 | 3% | -13 | -7% | -6% | -3 | 0%
O=C(CN(Cc1ccco1)S(=O)(=O)c1cccs1)Nc1ccccc1C(F)(F)F | 20µM* | 42* | -3% | -12% | 24* | -2%
C/C(=N/NC(=O)c1ccc(O)cc1)c1cccc([N+](=O)[O-])c1 | 3% | 59* | 0% | -8% | 31* | -2%
CN(C)CCCNc1cc(C(C)(C)C)nc2c(-c3ccc(Cl)cc3)cnn12 | 20% | 53* | 7% | 1% | 40* | 0%
CCOC(=O)c1cnn(-c2nc(SC)nc3sc4c(c23)CCCC4)c1N | 3% | -16 | 3% | -3% | -1 | 1%
CSc1ncc(C(=O)Nc2ccc(C(C)=O)cc2)c(-c2ccccc2)n1 | 0% | 51* | 2% | 0% | 41* | 17%
Cc1ccccc1Cn1cc(NC(=O)c2cc(C3CC3)on2)cn1 | 18% | 73* | 8% | -3% | 44* | 17%
COc1ccc(NS(=O)(=O)c2ccc3[nH]c4c(c3c2)CCCCC4)cc1 | 0% | · | · | 3% | · | ·
Cc1onc(-c2ccccc2Cl)c1-c1nc(-c2ccncc2)no1 | 3% | 6 | -3% | 4% | -3 | 5%
CCCc1cc(-c2nc(-c3ccc(Cl)cc3)cs2)ccn1 | 10% | 14 | 3% | -18% | 30 | 1%
Cc1[nH]c2ccccc2c1/C=N/Nc1nc(Nc2ccc(F)cc2)nc(N2CCOCC2)n1 | -3% | 2 | 7% | -1% | 10 | -2%
CSc1ncc(C(=O)Nc2cccc(Cl)c2C)c(-c2ccccc2)n1 | 13% | · | · | 2% | · | ·
O=C(Nc1cccc(F)c1)c1ccc2ncsc2c1 | 13% | 105* | 1% | -3% | 49* | 9%
O=C(/C=C\Nc1ccc(Br)cc1)c1cccnc1 | 5% | 76* | -11% | -3% | 57* | 0%
COc1cccc(C(=O)NCc2cn3cccc(C)c3n2)c1 | 8% | · | · | 0% | · | ·
O=C1CC[C@H](C(=O)N[C@@H]2C[C@H]2c2ccccc2)N1 | · | · | · | -6% | · | ·
O=C(Cn1ncc2c3ccccc3n(Cc3cccc(Cl)c3)c2c1=O)N1CCCCCC1 | 3% | · | · | -7% | · | ·
COC(=O)c1ccc(NC(=O)c2cccc(OC)c2)cc1 | 1% | 91* | ? | ? | 57* | -17%
Fc1cccc(NC(=S)NCc2ccccn2)c1 | -10% | 94* | 1% | -13% | 50* | -16%

Compound activity as filed in PubChem.
